MARV entry inh: qHTS for inhibitors of binding or entry into cells for Marburg Virus | AID 540276, 2011 | 1.8% of 300,000 active | Marburg virus pseudotyped entry inhibition, cell reporter | Potency, µM (series often up to 37.8 µM), actives largely listed as inhibitors; calls by dose curve; tested in HEK293 cells
LASV entry inh: qHTS for Inhibitors of binding or entry into cells for Lassa Virus; Lassa virus pseudotype entry inhibition, cell reporter; Potency, µM (series often up to 37.9 µM), usual class: inhibitors; 1.2% of 300,000 active; AID 540256, 2011; calls by dose curve; tested in HEK293 cells; further: nearly all actives have a fitted effect of over 50% in size
HCMV inh: qHTS Assay for inhibitors of the human cytomegalovirus (HCMV). AID 1259415, 2018. HFF cells, HCMV-luciferase reporter, 72 h; stronger effect = lower value. 4.5% of 410,000 active. activity change, negative = inhibition, % at 57.5 µM; in the data active means activity change below about -60%; inconclusive means no clear call, values can overlap the other calls; inactive means above about -39%
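HFF cells seeded 16 h at 37C, treated with compounds, infected with luciferase-reporter HCMV at MOI 1 PFU/cell; luciferase read at 72 h post infection, normalized to buffer-only and Salinomycin controls.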
FMDV antiviral: High Throughput Screening for Foot and Mouth Disease Virus Antivirals. FMDV antiviral cell-based qHTS. Potency, µM (highest dose often 57.9 µM), hits mostly inhibitors. 1.2% of 410,000 active. AID 1159524, 2015; calls by dose curve; tested in HEK293T cells; further: read-out not given here; nearly all actives have a fitted effect of over 45% in size
HCV inh: qHTS Assay for Inhibitors of Hepatitis C Virus (HCV) | Huh7.5.1 HCVcc-Cre infection, luciferase reporter, 44 h | Potency, µM (doses to about 41.8 µM), usual class: inhibitors | 3.4% of 340,000 active; active means well fitted inhibition curve with a large enough effect; inconclusive means small, poorly fitted or top-dose-only effect, or another doubt; inactive means no such curve, though single readings can be large or run the other way
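After 44 h co-culture of compound, cells and HCVcc-Cre (~0.5 moi), substrate is added for 15 min at room temperature and luciferase measured over 15 sec. Cells were seeded at 1,000/well and pre-cultured 4 h.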
A number is an active result; – = inactive; ? = inconclusive; · = no result shown; [ ] = dose if it differs, or a comment. Compounds with a hit are over-represented: about 7.9% of the library has one in this group of screens.

SMILES | MARV entry inh | LASV entry inh | HCMV inh | FMDV antiviral | HCV inh
Cc1cc(NC(=O)C(C)SCC(=O)N(Cc2ccccc2)c2ccccc2)no1 (stereo not given) | 3.5µM | ? | ? | – | –
CCc1ccc(NC(=O)CC2C(=O)OCCN2CC)cc1 (stereo not given) | – | – | – | – | ·
CCOC(=O)Cc1csc(NC(=O)c2ccc(S(=O)(=O)N3CCOCC3)cc2)n1 | ? | – | – | – | ?
COc1ccc(NC(=O)/C(C#N)=C/c2ccc(Sc3nncn3C)c([N+](=O)[O-])c2)cc1 | ? | – | – | 32µM | –
Cc1noc(C)c1C(=O)N1CCC2(CCCN(C(=O)Nc3cccc(F)c3)C2)CC1 | · | · | · | – | ·
O=C(Nc1ccc(Cl)cc1)c1cc(S(=O)(=O)N2CCOCC2)cs1 | ? | ? | ? | ? | 5.62µM
O=C(Nc1ccc(N2CCCC2)cc1)c1ccc(Br)o1 | – | – | – | · | –
COc1ccc(NC(=O)c2ccc3c(=O)n4c(nc3c2)CCCCC4)cc1 | – | ? | – | – | ?
Cc1ccc(NC(=O)c2cc(S(=O)(=O)N3CCCCC3)cs2)cc1 | – | 20.6µM | -81.2 | · | ?
FC(F)Oc1ccc(NC(=S)NC23CC4CC(CC(C4)C2)C3)cc1 | – | 2.51µM | – | ? | ?
Cc1cccc(-n2nc([N+](=O)[O-])c(=NC3CCN(Cc4ccccc4)CC3)n2O)c1 | · | · | -64 | – | 8.9µM
O=C(CC[C@H]1O[C@@H](n2ccc(=O)[nH]c2=O)[C@H](O)[C@@H]1O)N[C@H](Cc1ccccc1)C(=O)NCc1cccs1 | · | · | – | – | ·
O=C(COc1ccc(Br)cc1)N(Cc1ccco1)C1CCS(=O)(=O)C1 (stereo not given) | ? | – | – | – | –
O=C(c1ccc2c(c1)N(Cc1ccc(Cl)cc1)C(=O)c1ccccc1S2(=O)=O)N1CCc2ccccc21 | ? | – | – | – | ·
NC(=O)N/N=C/c1c(Sc2nnnn2-c2ccccc2)nc2ccccn2c1=O | · | · | -73 | ? | ?
CCc1cc(-c2nnn(CCC3COCCO3)c2CC)ccc1-c1cn(Cc2ccccc2)nn1 (stereo not given) | · | · | -83 | ? | ·
Cn1cc(C=O)c2cc(F)ccc21 | · | · | – | – | –
CN1C(=O)C(n2cccc2)c2ccccc21 (stereo not given) | · | · | – | · | ·
COc1ccc(C(=O)Nc2ccc(C(=O)O)cc2NC(=O)c2ccc(OC)cc2)cc1 | · | · | – | – | –
CCN1C(=O)N/C(=C/c2cc(C)n(Cc3ccccc3)c2C)C1=O | ? | ? | ? | – | 10µM
COc1ccc2c(c1)[C@@H](NC(=O)OCc1ccccc1)[C@H](C)[C@@H](c1ccccc1)N2Cc1cccc(F)c1 | · | · | – | · | ·
O=C(Nc1ccc(-c2cn3c(n2)SCC3)cc1)c1ccc2ccccc2n1 | ? | ? | – | 25µM | ?
COc1ccc(S(=O)(=O)N2CCc3ccccc32)cc1OC | ? | ? | – | – | –
CCNC(=O)N(C)c1c(CC)nc2ccc(C(=O)N3CCN(C(=O)c4ccco4)CC3)cn12 | · | · | – | – | ·
O=[N+]([O-])c1nn(-c2ccc3c(c2)OCCO3)n(O)c1=Nc1ccc(Cl)cc1 | ? | ? | -91 | · | 7.1µM
SMILES | MARV entry inh | LASV entry inh | HCMV inh | FMDV antiviral | HCV inh
Cc1ccc2c(c1)CN(CCNC(=O)c1n[nH]c3c1CCCC3)CC(C)O2 (stereo not given) | · | · | · | – | ·
CCCCN(C=O)c1c(CC)nc2ccc(C(=O)NCCCN3CCCC3=O)cn12 | · | · | – | – | ·
CCOC(=O)c1ccc(N2C(=O)c3n[nH]c(-c4ccco4)c3C2c2ccc(OC)cc2OC)cc1 (stereo not given) | ? | ? | -105 | ? | ·
O=C1CCCN1CC(O)CS(=O)(=O)Cc1ccc(Cl)c(Cl)c1 (stereo not given) | · | · | – | – | –
Cc1ccc(/C=C/C(O)=C2/C(=O)N(C)C3(C)CC2c2ccccc2O3)cc1 (stereo not given) | ? | – | -97.5 | 14.1µM | ?
CN(C(=O)CSc1cc(C(=O)c2nccn2C)c2ccccc2n1)c1ccccc1 | ? | – | -99 | – | –
CC[C@H](C)C(=O)O[C@H]1CCC=C2C=C[C@H](C)[C@H](CC[C@@H]3C[C@H](O)CC(=O)O3)[C@H]21 | – | · | · | – | ·
Cc1c(C(=O)NCCCn2ccnc2)oc2ccccc12 | – | – | – | – | –
O=C(Nc1ccc(N2CCCC2)c(Cl)c1)c1ccco1 | ? | 12µM | -90 | · | ?
Cc1ccc(S(=O)(=O)N2CCOCC2)cc1NC(=O)COc1ccc(C(=O)c2ccccc2)cc1 | · | · | – | 20µM | 10µM
Cc1nc2c(=O)n(C)c(=O)n(C)c2nc1Cl | 8.2µM | ? | -103 | ? | 14µM
O=C(NN/C(=N/S(=O)(=O)c1ccc(Cl)cc1)c1ccccc1)c1ccc(O)cc1 | 20µM | ? | – | – | –
O=C(NNC(=S)Nc1ccc(C(=O)O)c(O)c1)c1ccncc1 | ? | – | – | 13µM | –
CCOC(=O)c1c(C)oc2c(F)c(F)c(F)c(F)c2c1=O | ? | ? | -104 | 11µM | 10µM
CC1CCCCN1C(=O)Cc1ccc(Cl)cc1 (stereo not given) | – | – | – | – | –
O=C1/C(=C/c2ccco2)SC(=S)N1CCC(=O)N1CCCCC1CCO (stereo not given) | · | · | -92 | – | –
COc1cc(S(=O)(=O)N2CCOCC2)ccc1NC(=O)CN1c2cccc3cccc(c23)S1(=O)=O | – | ? | – | – | ?
O=C(NCc1ccco1)c1ccc2c(c1)N(Cc1ccccc1)C(=O)c1ccccc1S2(=O)=O | – | – | – | – | ·
Cc1cccc(N2C(=O)NC(=O)/C(=C\c3cccn3-c3ccc(Cl)cc3)C2=O)c1 | ? | ? | -102 | 10µM | ?
CCN(CC)C(=O)c1cn(-c2cccc(OC)c2)c(=O)c2ccccc12 | · | · | – | – | –
Cc1cc(C(=O)N/N=C/c2cccc(OC(=O)c3cccc(Br)c3)c2)n[nH]1 | · | · | -71 | – | –
CCOC(=O)c1ccc(N2C(=O)c3[nH]nc(-c4ccc(C)cc4)c3C2c2ccc(O)c(OCC)c2)cc1 (stereo not given) | ? | ? | -101 | ? | ·
COc1cc(C(CCN2CCCC2)c2c(OC)cc(OC)c3ccc(=O)oc23)cc(OC)c1OC (stereo not given) | · | · | – | – | 2µM
COc1ccc(NS(=O)(=O)c2cc([N+](=O)[O-])ccc2N/N=C/c2c(C)[nH]c3ccccc23)cc1 | – | – | – | – | 11.2µM
CCOc1ccccc1NC(=O)c1ccc(C(=O)Nc2ccccc2OCC)cc1 | · | – | – | – | ·
SMILES | MARV entry inh | LASV entry inh | HCMV inh | FMDV antiviral | HCV inh
Cc1cc(C(=O)CSc2nnc(Nc3ccccc3F)s2)c(C)n1CC1CCCO1 (stereo not given) | – | – | – | ? | 6.3µM
COc1ccc(C(=O)Nc2nnc(SCC(=O)Nc3ccc(NC(C)=O)cc3)s2)c(OC)c1 | · | · | – | – | –
CC(NCc1ccc2c(c1)n(C)c(=O)n2C)c1ccccc1 (stereo not given) | – | – | – | – | ·
CCc1ccc(OCc2ccccc2C(=O)Nc2ccc3nc(C)cc(N)c3c2)cc1 | · | · | · | – | ·
CC(=O)N1CCc2cc(Br)cc(S(=O)(=O)N3CCC(C)CC3)c21 | – | – | – | – | ·
CC(C)n1c(NCCO)nc2ccccc21 | – | – | – | – | –
CCOc1ccccc1N(CC)C(=O)c1ccc2c(=O)n3c(nc2c1)CCCCC3 | 8.9µM | – | ? | – | –
N=c1ccn(Cc2ccc(F)cc2)cc1 | · | · | ? | – | 4µM
